# Assay outcomes (PubChem)
# Bcl-xL primary: inhibitors of human Bcl-xL, primary screen, biochemical, fluorescence polarization, HTS | Bcl-2-like protein 1 (Homo sapiens), Q07817 | GST-Bcl-xL / FITC-Bim BH3 peptide fluorescence polarization | inhibition, % at 10.9 µM | 0.7% of 320,000 active | AID 2129, 2009;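 active = inhibition above the mean of all tested compounds plus 3 SD, cutoff set per campaign, cut at about 30% in these data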;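 also: inhibitors lower millipolarization by displacing the labeled peptide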
# Target sequence (Q07817 whole entry, looked up): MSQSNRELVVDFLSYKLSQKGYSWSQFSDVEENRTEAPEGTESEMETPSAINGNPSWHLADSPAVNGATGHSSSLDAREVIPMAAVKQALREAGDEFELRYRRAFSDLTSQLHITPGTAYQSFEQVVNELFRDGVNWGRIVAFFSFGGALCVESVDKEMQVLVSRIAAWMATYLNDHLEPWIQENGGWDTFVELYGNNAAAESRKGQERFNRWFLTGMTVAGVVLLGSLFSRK
# Bcl-W Bim block: inhibitors of Bim binding to Bcl-W, primary screen, biochemical, multiplexed, bead-based flow cytometry | Bim peptide-Bcl-W binding | inhibition, % at 10 µM | 0.02% of 190,000 active | AID 952, 2007;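 also: higher means less fluorescent Bim peptide bound to Bcl-W beads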
# Bim-Bcl-2: inhibitors of Bim-Bcl-2 binding, primary screen, biochemical, multiplexed, human Bcl-2 family; inhibition, % at 10 µM; Bead-based flow cytometry, Bim peptide-Bcl-2 binding; 0.06% of 190,000 active; AID 950, 2007; in the data active = inhibition above about 40%
# Target sequence (P10415 whole entry, looked up): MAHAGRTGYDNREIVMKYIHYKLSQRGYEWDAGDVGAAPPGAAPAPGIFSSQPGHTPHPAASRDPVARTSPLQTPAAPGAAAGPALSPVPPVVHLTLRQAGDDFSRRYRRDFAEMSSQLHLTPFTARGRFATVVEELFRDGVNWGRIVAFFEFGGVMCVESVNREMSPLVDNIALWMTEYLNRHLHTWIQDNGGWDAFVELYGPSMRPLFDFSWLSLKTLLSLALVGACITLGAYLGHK
# Bim-Bcl-B: inhibitors of Bim-Bcl-B binding, primary screen, biochemical, multiplexed, human Bcl-2 family; Bcl-2-like protein 10 (Homo sapiens), Q9HD36; bead-based flow cytometry, Bim peptide-Bcl-B binding; inhibition, % at 10 µM; 0.073% of 190,000 active
# Bim-Bcl-XL: inhibitors of Bim-Bcl-XL binding, primary screen, biochemical, multiplexed, bead flow cytometry, human Bcl-XL; Bim peptide-Bcl-XL binding, fluorescence; inhibition, % at 10 µM; 0.04% of 190,000 active; AID 1007, 2008
# Bim-Bfl-1: inhibitors of Bim binding to Bfl-1, primary screen, biochemical, multiplexed, bead-based flow cytometry. AID 1008, 2008. 0.12% of 190,000 active. Bim-Bfl-1 binding inhibition. inhibition, % at 10 µM. Bcl-2-related protein A1 (Homo sapiens), Q16548
# Numbers stand for hits; – = inactive; · = not tested or not shown; + = active, no number. An excerpt weighted towards active compounds, which were near 0.81% of everything screened. Rule as the data show it, unless noted: active = inhibition above about 40%.
SMILES,Bcl-xL primary,Bcl-W Bim block,Bim-Bcl-2,Bim-Bcl-B,Bim-Bcl-XL,Bim-Bfl-1
COc1ccc2cc(OCC(=O)NNC(=O)Nc3ccc(C(C)=O)cc3)ccc2c1,–,·,·,·,·,·
CCc1ccccc1S(=O)(=O)Cc1ccc(C(=O)NCc2cccs2)o1,–,–,–,–,–,–
NS(=O)(=O)c1ccc(CCNC(=O)C2Cc3ccccc3CN2C(=O)c2ccco2)cc1 (configuration not stated),–,–,–,–,–,–
CCOc1ccc(S(=O)(=O)Nc2nc3ccccc3nc2-n2ccc(=NC(=O)c3cccs3)cc2)cc1,–,–,–,–,–,–
Cc1ccc(N2C(=O)[C@@H]3[C@H](C2=O)C2CCCN2[C@@H]3C(=O)c2ccccc2)cc1 (some centres not stated),78,–,–,–,–,–
Cc1nc(NS(=O)(=O)c2ccc(Cl)s2)c2c3c(sc2n1)CCCC3,–,·,·,·,·,·
CN1C2C=C3C(C#N)=C(N)C(C#N)(C#N)[C@@H](c4cccs4)C3C1CC2 (some centres not stated),43,–,–,–,–,–
CN1CCN(c2nc3ccccc3nc2C(C#N)S(=O)(=O)c2ccccc2)CC1 (configuration not stated),–,·,·,·,·,·
Cc1cccc(N2C(=O)c3cccc4c(N(C)CCO)ccc(c34)C2=O)c1,183,–,–,–,–,–
O=C(C(NS(=O)(=O)c1cccs1)c1ccccc1)N1CCN(c2ccccc2)CC1 (configuration not stated),31,–,–,–,–,–
Fc1cccc(NC(=S)NCc2ccccc2Cl)c1,–,·,·,·,·,·
CC(C)OCCCn1c(-c2ccco2)nc2nc3ccccc3nc21,35,–,–,–,–,–
Cc1ccc(NC(=S)Nc2ccc(S(=O)(=O)N3CCOCC3)cc2)cc1S(=O)(=O)N1CCOCC1,–,–,–,–,–,–
COc1ccc(C=NCCC2(O)CC(C)N(C)CC2C)cc1 (configuration not stated),31,–,–,–,–,–
Fc1ccc(NCc2cccnc2)cc1F,64,–,–,–,–,–
O=C(c1ccccc1)[C@@H]1[C@@H]2C(=O)N(c3ccc(F)cc3)C(=O)[C@@H]2C2CCCN21 (some centres not stated),64,·,·,·,·,·
CCn1c(=O)c2sccc2n2c(CCCC(=O)N3CCN(c4ccccn4)CC3)nnc12,–,·,·,·,·,·
Cc1nn(-c2ccccc2)c2c1C(c1ccc(O)c(O)c1)N1C(=N2)C(Nc2ccccc2)=Nc2ccccc21 (configuration not stated),64,–,–,–,–,–
Cc1ccccc1-n1c(SCc2c(C)noc2C)nnc1-c1ccncc1,–,–,–,–,–,–
COc1cc(/C=C2/S/C(=N/S(=O)(=O)c3ccccc3)NC2=O)c([N+](=O)[O-])cc1OC,40,–,–,–,–,–
C1CCCN(c2nc3nonc3nc2N2CCCCCC2)CC1,–,–,–,–,–,–
Cc1ccc(NC(=O)c2ccc(S(=O)(=O)N3CCCCC3)cc2)nc1,–,·,·,·,·,·
CCCC1c2ccc(C)n2CCN1C(=O)Nc1ccccc1Cl (configuration not stated),41,–,–,–,–,–
O=C1c2ccccc2-c2onc3ccc(N4CCCC4)c1c23,·,63,46,–,63,42
Cc1cccn2c(=O)c3cc(C#N)c(=N)n(CCCN4CCOCC4)c3nc12,–,·,·,·,·,·
SMILES,Bcl-xL primary,Bcl-W Bim block,Bim-Bcl-2,Bim-Bcl-B,Bim-Bcl-XL,Bim-Bfl-1
COc1ccccc1C(=O)Oc1ccc2c(c1)O/C(=C\c1ccncc1)C2=O,123,–,–,–,–,–
COCCCn1c(=NC(=O)c2ccncc2)c(C#N)cc2c(=O)n3cccc(C)c3nc21,41,–,–,–,–,–
COc1ccccc1N(CC1CO1)S(=O)(=O)c1ccc(C)cc1 (configuration not stated),–,·,·,·,·,·
Cc1cc(C(=O)COC(=O)c2ccc3c(c2)OCO3)c(C)n1CC1CCCO1 (configuration not stated),–,–,–,–,–,–
O=C1C(=O)c2ccc(-c3ccccc3)cc2-c2ccccc21,–,–,–,–,–,41.0
COC(=O)C1=C(C)OC(N)=C(C#N)C1c1ccco1 (configuration not stated),–,–,–,–,–,–
O=C(CSc1n[nH]c(=O)n1-c1cccnc1)Nc1ccccc1Cl,–,·,·,·,·,·
CCOC(=O)C1=C(COC(=O)c2ccccc2OC(F)F)NC(=O)NC1C (configuration not stated),–,·,·,·,·,·
CCCCC1=CC2=CC(=O)C(C)(OC(=O)CC)C(=O)C2=CN1CC(C)C (configuration not stated),34,·,·,·,·,·
O=C(Oc1ccc(C(=S)N2CCCCC2)cc1)c1ccccc1,–,–,–,–,–,–
O=C(CCN1C(=O)C2C3C=CC(C3)C2C1=O)NCCN1CCCc2ccccc21 (configuration not stated),34,–,–,–,–,–
CN(C(=O)CN1C(=O)c2cccc(N)c2C1=O)C1CCCCC1,61,·,·,·,·,·
O=c1[nH]c2ccccc2nc1/C=C(\O)c1cccs1,81,–,–,–,–,–
CCc1cc2c(=O)c(-c3nc4ccccc4n3C)c(C)oc2c(CN(CC)CC)c1O,–,–,–,–,–,–
O=C(NCC1CCCO1)c1ccc2c(=O)n(-c3ccccc3)c(=S)[nH]c2c1 (configuration not stated),–,–,–,–,–,–
Oc1ccc(N=C/C=C/c2cccc(Br)c2)cc1-c1nc2ccccc2s1,36,–,–,–,–,–
CCOC(=O)C1=C(COC(=O)CCOc2ccccc2)NC(=O)NC1C (configuration not stated),–,·,·,·,·,·
N#Cc1ccc(C(=O)NCC2CCCCC2)cc1,–,·,·,·,·,·
C=CCNC(=O)C(C#N)c1nc2ccccc2nc1N1CCCCCC1 (configuration not stated),74,–,–,–,–,–
CCn1cc(C(=O)NCCCOC)c(=O)c2cc(S(=O)(=O)N3CCC(C)CC3)ccc21,–,·,·,·,·,·
O=[N+]([O-])c1cccnc1Sc1ccc(F)cc1,–,·,·,·,·,·
COCCCn1c(=N)c(C(N)=S)cc2c(=O)n3cccc(C)c3nc21,34,·,·,·,·,·
Cc1oc2cc(O)ccc2c(=O)c1-c1nncn1-c1ccccc1,113.3,–,–,–,–,–
CCC1c2ccc(C)n2CCN1C(=O)Nc1cc(Cl)ccc1OC (configuration not stated),56,–,–,–,–,–
O=C(c1cc(Cl)ccc1F)N1CCCC(Nc2ccc3c(c2)OCCO3)C1 (configuration not stated),–,·,·,·,·,·
CCCCCc1nnc(NC(=O)CN2C(=O)C3CCCCC3C2=O)s1 (configuration not stated),–,·,·,·,·,·
Cn1c(CNc2ccc(Cl)cc2)nc2ccccc21,–,–,–,–,–,–
CCn1c(CSc2nnc3ccccn23)nc2cc(C(=O)O)ccc21,99,–,–,–,–,–
N#CC(c1nc2ccccc2nc1N1CCCC1)S(=O)(=O)c1ccccc1 (configuration not stated),66,–,–,–,–,–
